PubChem BioAssay (EPA / NIEHS)
Calls of active or inactive are those of the source. How the source made its calls: active means hit-call score of the fitted dose curve at least 0.9, where 1 is the maximum; inactive means score below 0.9.

Assays:
[1] = ATG_EGR_CIS: Attagene CIS-FACTORIAL HepG2 Assay for human Early Growth Response 1 (EGR1) (AID 2282938); conditions: HepG2 Attagene CIS-FACTORIAL EGR reporter mRNA; actives raise or lower the signal
How it was run: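 Read-out: fluorescent reporter-mRNA fragments resolved by capillary electrophoresis after RT-PCR, 24 h post-dose in transiently transfected HepG2. Endogenous transcription-factor activity reported via cis-element-regulated reporter units; gain or loss fitted relative to DMSO.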

[2] = ATG_M_19_CIS: Attagene CIS-FACTORIAL HepG2 Assay for M19 Transcription Factor (Internal Marker) (AID 2282939); conditions: HepG2 Attagene CIS-FACTORIAL M19 internal marker reporter; actives raise or lower the signal
How it was run: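 HepG2 cells transiently transfected with cis-regulated multiplexed reporter units, dosed 24 h. Reporter mRNA quantified by RT-PCR and capillary electrophoresis; internal background marker fitted bidirectionally versus DMSO.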

[3] = ATG_ERE_CIS: Attagene CIS-FACTORIAL HepG2 Assay for Estrogen Response Element (ERE) (AID 2282940); conditions: HepG2 ERE cis-reporter, Attagene RNA transcript; actives raise or lower the signal
How it was run: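 HepG2 cells transiently transfected with multiplexed cis-element reporter units, measuring endogenous transcription factor activity; ERE reporter mRNA quantified after 24 h exposure by RT-PCR, fluorescent labelling, HpaI digestion and capillary electrophoresis. Bidirectional change versus DMSO.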

[4] = ATG_Ets_CIS: Attagene CIS-FACTORIAL HepG2 Assay for human Erythroblast Transformation Specific (ETS) (AID 2282941); conditions: HepG2 ETS cis-reporter transcription; AC50: actives raise or lower the signal unless noted; outcome: actives raise or lower the signal unless noted
How it was run: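 Bidirectional fit versus DMSO of reporter mRNA signal, detected by RT-PCR and capillary electrophoresis in HepG2 cells transiently transfected with cis-element reporters and dosed 24 h.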

[5] = target: Hepatocyte nuclear factor 3-beta (Homo sapiens) (UniProt Q9Y261); assay: ATG_FoxA2_CIS: Attagene CIS-FACTORIAL HepG2 Assay for human Forkhead box A2 (FOXA2) (AID 2282942); conditions: HepG2 cis-reporter transcription factor activity, 24 h; actives raise or lower the signal
How it was run: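 Readout: fluorescent reporter transcripts resolved by capillary electrophoresis after RT-PCR. Transiently transfected HepG2, 24 h compound exposure, endogenous TF activity at cis promoter elements. Gain or loss of signal fitted relative to DMSO.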

[6] = ATG_FoxO_CIS: Attagene CIS-FACTORIAL HepG2 Assay for human Forkhead box O (FoxO) (AID 2282943); conditions: HepG2 Attagene cis-reporter, FoxO element, mRNA; actives raise or lower the signal
How it was run: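 HepG2, transient MRTU transfection (cis element, endogenous TFs). Dose 24 h. TriZol RNA → oligo(dT) RT → PCR → 6-FAM primer extension → HpaI cut → CE. Gain/loss vs DMSO.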

[7] = ATG_GATA_CIS: Attagene CIS-FACTORIAL HepG2 Assay for human GATA Binding Protein (AID 2282944); conditions: HepG2 GATA cis-element reporter, Attagene multiplex mRNA; actives raise or lower the signal
How it was run: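 HepG2 cells transiently transfected with multiplexed cis-element reporter units measure endogenous GATA activity; after 24 h compound exposure, reporter mRNA quantified by RT-PCR and capillary electrophoresis. Changes fitted in both directions vs DMSO.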

[8] = ATG_GLI_CIS: Attagene CIS-FACTORIAL HepG2 Assay for human Zinc Finger Protein GLI1 (AID 2282945); conditions: HepG2, Attagene cis-factorial reporter mRNA, GLI element; actives raise or lower the signal
How it was run: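 Bidirectional curve fits relative to DMSO, using reporter mRNA levels from RT-PCR plus capillary electrophoresis. Cells were HepG2 transiently carrying cis-regulated reporter constructs, harvested 24 h after dosing.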

[9] = ATG_GRE_CIS: Attagene CIS-FACTORIAL HepG2 Assay for human Glucocorticoid Response Elements (GRE) (AID 2282947); conditions: HepG2 GRE cis-reporter, Attagene multiplex mRNA; AC50: actives raise or lower the signal unless noted; outcome: actives raise or lower the signal unless noted
How it was run: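 Reporter transcripts read by RT-PCR with capillary electrophoresis fluorescence after a 24 h chemical exposure of HepG2 cells transiently transfected with multiple cis-element reporter units. Gain or loss fitted against DMSO.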

[10] = ATG_ISRE_CIS: Attagene CIS-FACTORIAL HepG2 Assay for human Interferon Regulatory Factor 1 (IRF1) binding to an Interferon-Stimulated Response Element (ISRE) (AID 2282948); conditions: HepG2 ISRE cis-reporter (Attagene), mRNA transcription readout; actives raise or lower the signal
How it was run: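 Uses HepG2 liver cells transfected with cis-regulated reporters and measures mRNA 24 h post-dosing through RT-PCR, primer-extension labelling and capillary electrophoresis, with DMSO as negative control.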

[11] = ATG_M_32_CIS: Attagene CIS-FACTORIAL HepG2 Assay for M32 Transcription Factor (Internal Marker) (AID 2282949); conditions: HepG2 Attagene cis-factorial M32 reporter, mRNA; actives raise or lower the signal;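 further: background control marker of the multiplexed CIS panel rather than a real target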
How it was run: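 HepG2 human liver cells transiently transfected with cis-promoter-driven multiple reporter transcription units, dosed 24 h. Reporter mRNA quantified by RT-PCR, FAM-labelled primer extension, HpaI digest and capillary electrophoresis; bidirectional fit versus DMSO baseline.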

[12] = ATG_M_06_CIS: Attagene CIS-FACTORIAL HepG2 Assay for M06 Transcription Factor (Internal Marker) (AID 2282950); conditions: HepG2 Attagene CIS-FACTORIAL M06 internal marker reporter; actives raise or lower the signal
How it was run: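 Internal background marker within multiplexed cis-reporter HepG2 system. Cells transiently transfected, dosed 24 h; reporter mRNA measured by RT-PCR, HpaI digestion and capillary electrophoresis. Bidirectional fit relative to DMSO.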

[13] = target: Hypoxia-inducible factor 1-alpha (Homo sapiens) (UniProt Q16665); assay: ATG_HIF1a_CIS: Attagene CIS-FACTORIAL HepG2 Assay for human Hypoxia Inducible Factor 1 (HIF1A) (AID 2282951); conditions: HepG2 Attagene cis-factorial HIF1a reporter transcription; actives raise or lower the signal
How it was run: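 RT-PCR/capillary electrophoresis fluorescence readout of reporter transcripts from endogenous-TF-driven cis elements in transfected HepG2 cells, 24 h exposure; activity fitted in both directions against DMSO controls.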

[14] = target: Hepatocyte nuclear factor 6 (Homo sapiens) (UniProt Q9UBC0); assay: ATG_HNF6_CIS: Attagene CIS-FACTORIAL HepG2 Assay for human Hepatocyte Nuclear Factor 6 (HNF6) (AID 2282952); conditions: HepG2 Attagene cis-factorial HNF6 reporter transcription; actives raise or lower the signal
How it was run: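 Twenty-four-hour chemical treatment of reporter-transfected HepG2 cells precedes RNA isolation, DNase-treated reverse transcription and PCR of reporter sequences. Labelled fragments are sized by capillary electrophoresis and fitted bidirectionally versus DMSO.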

[15] = target: Heat shock factor protein 1 (Homo sapiens) (UniProt Q00613); assay: ATG_HSE_CIS: Attagene CIS-FACTORIAL HepG2 Assay for human Heat Shock Transcription Factor 1 (HSE) (AID 2282953); conditions: HepG2 HSE cis-reporter, Attagene RNA transcription; actives raise or lower the signal
How it was run: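 HepG2 cells transfected with cis-promoter reporter units sensing endogenous transcription factor activity; reporter mRNA quantified 24 h post-dose by RT-PCR and capillary electrophoresis of 6-FAM-labelled products. Bidirectional fitting against DMSO.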

[16] = ATG_MRE_CIS: Attagene CIS-FACTORIAL HepG2 Assay for human Metal Responsive Element (MRE) (AID 2282954); conditions: HepG2 MRE cis-reporter transcription, Attagene multiplex; actives raise or lower the signal
How it was run: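 Endogenous MRE-dependent transcription read as reporter mRNA in transiently transfected human HepG2 cells at 24 h. RNA reverse-transcribed, PCR-amplified, labelled and resolved by capillary electrophoresis; gain or loss relative to DMSO.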

[17] = ATG_PBREM_CIS: Attagene CIS-FACTORIAL HepG2 Assay for human Phenobarbital-responsive Enhancer Module (PBREM) (AID 2282955); conditions: HepG2 PBREM cis-reporter, Attagene multiplexed transcription; actives raise or lower the signal
How it was run: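 Reporter mRNA read by RT-PCR, 6-FAM primer extension, HpaI digestion and capillary electrophoresis. Transfected HepG2 cells, 24 h compound exposure. Gain or loss of signal fitted bidirectionally relative to DMSO baseline.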

[18] = target: Paired box protein Pax-6 (Homo sapiens) (UniProt P26367); assay: ATG_Pax6_CIS: Attagene CIS-FACTORIAL HepG2 Assay for human Paired Box 6 (PAX6) (AID 2282956); conditions: HepG2 CIS-FACTORIAL PAX6 reporter transcription, RNA readout; actives raise or lower the signal
How it was run: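 DMSO-referenced bidirectional fits of reporter mRNA fluorescence; HepG2 with transient cis-promoter MRTUs, 24 h post-dose, RT-PCR plus capillary electrophoresis detection.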

[19] = ATG_PXRE_CIS: Attagene CIS-FACTORIAL HepG2 Assay for human Pregnane X Receptor Element (PXRE) (AID 2282957); conditions: HepG2 Attagene CIS-FACTORIAL PXRE reporter, mRNA; actives raise or lower the signal
How it was run: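 Bidirectional activity, baselined to DMSO, derived from reporter mRNA fluorescence (RT-PCR plus capillary electrophoresis) in HepG2 cells bearing cis-promoter reporter units, 24 h exposure.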

[20] = target: Bile acid receptor (Homo sapiens) (UniProt Q96RI1); assay: ATG_IR1_CIS: Attagene CIS-FACTORIAL HepG2 Assay for human Nuclear Receptor Subfamily 1 Group H Member 4 (NR1H4), IR1 submotif (AID 2282946); conditions: IR1 reporter transcription, actives raise or lower the signal
How it was run: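 HepG2 cells transiently transfected with multiplexed cis-element reporter units read endogenous transcription factor activity. After 24 h compound exposure, reporter mRNA was quantified by RT-PCR, fluorescent labelling, HpaI digestion and capillary electrophoresis; bidirectional fitting versus DMSO baseline.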

Measured: AC50

Sequence of Hepatocyte nuclear factor 3-beta (Homo sapiens) (Q9Y261 whole entry, looked up): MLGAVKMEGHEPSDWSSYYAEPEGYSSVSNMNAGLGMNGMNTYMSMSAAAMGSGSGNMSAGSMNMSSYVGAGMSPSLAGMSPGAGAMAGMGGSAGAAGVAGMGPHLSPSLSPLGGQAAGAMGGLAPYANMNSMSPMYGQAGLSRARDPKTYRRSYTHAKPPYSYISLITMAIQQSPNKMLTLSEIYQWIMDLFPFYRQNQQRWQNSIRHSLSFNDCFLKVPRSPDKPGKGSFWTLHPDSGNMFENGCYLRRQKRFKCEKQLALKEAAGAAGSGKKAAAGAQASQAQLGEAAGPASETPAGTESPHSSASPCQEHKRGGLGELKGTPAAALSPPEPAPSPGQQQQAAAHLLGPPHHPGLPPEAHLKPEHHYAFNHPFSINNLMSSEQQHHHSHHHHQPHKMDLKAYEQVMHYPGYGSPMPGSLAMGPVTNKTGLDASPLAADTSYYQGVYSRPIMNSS
Sequence of Hepatocyte nuclear factor 6 (Homo sapiens) (Q9UBC0 whole entry, looked up, the tested form may be a part): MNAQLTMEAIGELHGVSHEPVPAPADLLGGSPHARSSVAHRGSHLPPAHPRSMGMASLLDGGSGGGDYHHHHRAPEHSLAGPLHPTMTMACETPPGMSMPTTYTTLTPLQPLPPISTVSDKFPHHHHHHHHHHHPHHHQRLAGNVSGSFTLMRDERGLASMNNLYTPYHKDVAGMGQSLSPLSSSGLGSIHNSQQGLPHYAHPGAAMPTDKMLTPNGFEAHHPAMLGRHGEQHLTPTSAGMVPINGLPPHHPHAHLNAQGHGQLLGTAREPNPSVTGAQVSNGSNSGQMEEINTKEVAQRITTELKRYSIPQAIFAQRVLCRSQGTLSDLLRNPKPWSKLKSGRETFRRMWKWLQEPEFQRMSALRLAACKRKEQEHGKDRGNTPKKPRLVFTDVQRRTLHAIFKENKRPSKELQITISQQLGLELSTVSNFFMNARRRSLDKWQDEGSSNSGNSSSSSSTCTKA
Sequence of Hypoxia-inducible factor 1-alpha (Homo sapiens) (Q16665 whole entry, looked up): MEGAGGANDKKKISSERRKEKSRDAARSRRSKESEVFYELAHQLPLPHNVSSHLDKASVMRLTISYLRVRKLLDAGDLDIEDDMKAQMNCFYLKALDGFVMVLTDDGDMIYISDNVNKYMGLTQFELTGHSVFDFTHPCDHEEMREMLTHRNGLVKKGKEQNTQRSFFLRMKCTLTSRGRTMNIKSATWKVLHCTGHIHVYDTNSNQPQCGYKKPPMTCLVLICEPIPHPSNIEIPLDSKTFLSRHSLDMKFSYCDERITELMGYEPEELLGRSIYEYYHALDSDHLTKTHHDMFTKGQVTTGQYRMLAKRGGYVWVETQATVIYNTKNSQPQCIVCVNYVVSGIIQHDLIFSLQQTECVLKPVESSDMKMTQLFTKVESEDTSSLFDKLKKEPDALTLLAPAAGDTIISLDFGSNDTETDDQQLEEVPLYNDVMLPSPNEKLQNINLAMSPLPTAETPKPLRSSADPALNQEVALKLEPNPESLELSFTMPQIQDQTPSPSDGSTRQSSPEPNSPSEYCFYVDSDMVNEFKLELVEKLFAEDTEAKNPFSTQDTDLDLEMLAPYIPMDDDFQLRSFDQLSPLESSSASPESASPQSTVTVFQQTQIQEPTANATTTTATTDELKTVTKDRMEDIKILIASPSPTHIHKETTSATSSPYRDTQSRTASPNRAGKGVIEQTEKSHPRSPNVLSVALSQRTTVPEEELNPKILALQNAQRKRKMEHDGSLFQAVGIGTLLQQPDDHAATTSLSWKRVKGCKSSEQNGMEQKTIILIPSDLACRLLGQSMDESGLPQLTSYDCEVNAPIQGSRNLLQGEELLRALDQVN
Sequence of Paired box protein Pax-6 (Homo sapiens) (P26367 whole entry, looked up): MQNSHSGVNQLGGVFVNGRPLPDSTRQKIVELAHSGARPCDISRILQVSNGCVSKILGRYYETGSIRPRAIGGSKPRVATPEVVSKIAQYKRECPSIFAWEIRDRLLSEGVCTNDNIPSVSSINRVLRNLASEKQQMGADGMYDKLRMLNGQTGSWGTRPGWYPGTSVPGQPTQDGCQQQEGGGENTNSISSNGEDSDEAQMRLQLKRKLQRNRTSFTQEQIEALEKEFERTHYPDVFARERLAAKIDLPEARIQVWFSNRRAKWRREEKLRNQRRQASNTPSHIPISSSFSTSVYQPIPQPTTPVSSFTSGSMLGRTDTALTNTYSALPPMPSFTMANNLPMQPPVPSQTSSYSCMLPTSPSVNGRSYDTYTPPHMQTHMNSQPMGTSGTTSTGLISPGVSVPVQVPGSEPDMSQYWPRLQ
Sequence of Heat shock factor protein 1 (Homo sapiens) (Q00613 whole entry, looked up): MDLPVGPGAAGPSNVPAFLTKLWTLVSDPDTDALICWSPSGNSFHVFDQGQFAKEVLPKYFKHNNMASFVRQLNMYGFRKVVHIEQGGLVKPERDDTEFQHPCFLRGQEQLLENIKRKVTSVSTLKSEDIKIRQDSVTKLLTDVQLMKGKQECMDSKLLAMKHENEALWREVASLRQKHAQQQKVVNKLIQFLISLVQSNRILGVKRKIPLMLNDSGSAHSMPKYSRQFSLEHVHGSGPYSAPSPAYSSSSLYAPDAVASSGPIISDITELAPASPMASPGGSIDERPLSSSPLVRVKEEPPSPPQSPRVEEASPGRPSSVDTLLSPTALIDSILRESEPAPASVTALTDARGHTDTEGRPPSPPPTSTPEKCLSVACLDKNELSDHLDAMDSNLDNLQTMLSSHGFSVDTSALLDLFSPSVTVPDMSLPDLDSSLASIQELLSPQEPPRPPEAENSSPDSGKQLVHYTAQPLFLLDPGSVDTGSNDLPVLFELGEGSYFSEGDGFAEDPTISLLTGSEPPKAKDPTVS
Sequence of Bile acid receptor (Homo sapiens) (Q96RI1 whole entry, looked up): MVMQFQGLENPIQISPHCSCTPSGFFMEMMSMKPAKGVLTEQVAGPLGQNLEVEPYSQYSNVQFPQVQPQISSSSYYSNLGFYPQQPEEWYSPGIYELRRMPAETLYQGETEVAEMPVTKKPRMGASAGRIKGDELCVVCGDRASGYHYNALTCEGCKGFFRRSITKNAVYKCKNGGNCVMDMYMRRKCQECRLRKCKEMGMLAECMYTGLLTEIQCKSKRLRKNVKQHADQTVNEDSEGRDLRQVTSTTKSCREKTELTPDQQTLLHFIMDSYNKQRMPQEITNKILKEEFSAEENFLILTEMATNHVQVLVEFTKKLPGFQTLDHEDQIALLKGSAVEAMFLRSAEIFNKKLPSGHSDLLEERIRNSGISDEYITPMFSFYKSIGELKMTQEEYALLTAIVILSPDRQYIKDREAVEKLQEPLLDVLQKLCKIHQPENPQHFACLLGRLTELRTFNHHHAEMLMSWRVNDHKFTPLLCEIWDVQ

C=CC(=O)OCCC(F)(F)C(F)(F)C(F)(F)C(F)(F)C(F)(F)C(F)(F)F
active: [3] 30.9 µM
not listed: [20]
inactive: all other assays above

CCc1cccc(CC)c1NC(=O)C(=O)O
not listed: [17] | [20]
inactive: all other assays above

CCOC(=O)CN[C@@H](C(=O)N1CC[C@H]1C(=O)NCc1ccc(/C(N)=N/O)cc1)C1CCCCC1
not listed: [10] | [15]
inactive: all other assays above
